# Measurements as given in PubChem BioAssay (Tox21).
# Inconclusive results are not listed. Entries that show only a call come without a potency. Calls of active or inactive are those of the source. Calls come from the whole dose curve; as a rule, active = well fitted activation curve with a large enough effect in the signal ratio in the repeat runs (not every such curve was filed as active); inconclusive = weak or mixed curves, or effect the other way; inactive = flat fitted curve, though single readings scatter; the % refers to the signal ratio.
# Target: Estrogen receptor beta (Homo sapiens) (UniProt Q92731)
# Sequence (Q92731 whole entry, looked up): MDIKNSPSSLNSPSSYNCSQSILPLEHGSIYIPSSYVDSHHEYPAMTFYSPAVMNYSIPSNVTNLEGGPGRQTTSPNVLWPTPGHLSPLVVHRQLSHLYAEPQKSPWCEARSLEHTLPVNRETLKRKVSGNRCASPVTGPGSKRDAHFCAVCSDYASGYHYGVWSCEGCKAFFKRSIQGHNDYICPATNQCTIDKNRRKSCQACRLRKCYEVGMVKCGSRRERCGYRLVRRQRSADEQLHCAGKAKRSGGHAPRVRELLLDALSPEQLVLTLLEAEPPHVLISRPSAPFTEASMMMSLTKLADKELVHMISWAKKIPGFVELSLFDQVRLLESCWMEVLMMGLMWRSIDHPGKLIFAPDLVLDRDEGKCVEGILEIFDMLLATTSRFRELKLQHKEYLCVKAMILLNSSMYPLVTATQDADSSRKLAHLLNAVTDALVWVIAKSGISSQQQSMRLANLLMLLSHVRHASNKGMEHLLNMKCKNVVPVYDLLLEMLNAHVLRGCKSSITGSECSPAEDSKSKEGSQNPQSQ
# Experiment: qHTS assay to identify small molecule agonists of the estrogen receptor beta (ER-beta) signaling pathway (AID 1259377)
# Conditions: ER-beta-UAS-bla HEK293T, beta-lactamase FRET ratio, 16 h; series mostly up to 92.4 µM
# From the text: U.S. Tox21 Program National Center for Advancing Translational Sciences [NCATS] NIH Chemical Genomics Center [NCGC] U.S. Environmental Protection Agency [EPA] National Institutes of Environmental Health Sciences [NIEHS] National Toxicology Program [NTP] U.S. Food and Drug Administration [FDA] Tox21 Assay Overview: Estrogen receptor (ER), a nuclear hormone receptor, plays an important role in development, metabolic homeostasis and reproduction. Two subtypes of ER, ER-alpha and ER-beta, have similar expression patterns with some uniqueness in both types. Endocrine disrupting chemicals (EDCs) and their interactions with steroid hormone receptors like ER causes disruption of normal endocrine function. To identify the compounds that activate ER signaling, an ER beta-UAS-bla GripTite cell line (Life technologies, Madison, WI, USA) containing a beta-lactamase reporter gene under the control of an Upstream Activator Sequence (UAS) was used to screen Tox21 10K compound library.
# Tox21 Assay Protocol Summary: ER-beta-UAS-bla HEK293T cells were dispensed at 2,000 cells/5 uL of assay medium containing 2% charcoal stripped FBS per well into black wall/clear-bottom 1536-well plates using a Multidrop Combi (ThermoFisher Scientific, Waltham, MA) dispenser. After the assay plates were incubated at a 37C and 5% CO2 for 6 hr, 23 nL of compounds dissolved in DMSO, positive controls or DMSO only was transferred to the assay plate by a Pintool station (Kalypsys, San Diego, CA). The plates were incubated at 37C and 5% CO2 for 16 hr. Then 1 uL of LiveBLAzerTM B/G FRET substrate was added using a BioRAPTR FRD (Flying Reagent Dispenser, Aurora Discovery, San Diego, CA). After the plates were incubated at room temperature for 2 hours, fluorescence intensity was measured by an Envision plate reader (PerkinElmer, Shelton, CT).
# Potency is the fitted concentration of half-maximal effect.
row,SMILES,Potency
1,CCCCCCC1CCOC1=O (stereo not given),inactive
2,COC(=O)c1ccccc1CS(=O)(=O)NC(=O)Nc1nc(OC)cc(OC)n1,inactive
3,COc1cc(CCN)cc(OC)c1OC,inactive
4,C=C1C[C@@H]2[C@H](CC[C@]3(C)C(=O)CC[C@@H]23)[C@@]2(C)C=CC(=O)C=C12,inactive
5,CC[C@H](N)c1ccccc1,inactive
6,COc1cccc(C=O)c1,inactive
7,BrCC1CO1 (stereo not given),inactive
8,CCOC(=O)C(SP(=S)(OC)OC)c1ccccc1 (stereo not given),inactive
9,O=C(O)C(F)(F)C(F)(F)C(F)(F)C(F)(F)C(F)(F)C(F)(F)F,inactive
10,C[C@H](CN1CCOCC1)C(C(=O)N1CCCC1)(c1ccccc1)c1ccccc1,inactive
11,CC[C@H](O)C(C[C@H](C)N(C)C)(c1ccccc1)c1ccccc1,inactive
12,O=C(O)CBr,inactive
13,COc1cc(CC(C)N)cc(OC)c1OC (stereo not given),inactive
14,O=C1CCCCC1Cl (stereo not given),inactive
15,Clc1nc(Cl)nc(Nc2ccccc2Cl)n1,inactive
16,Nc1c(Cl)c(F)nc(OCC(=O)O)c1Cl,inactive
17,ClCCCCCCCl,inactive
18,COc1ccc2c(C(=O)c3ccc(Cl)cc3)c(C)n(CC(=O)O)c2c1,inactive
19,CN(CCO)CCO,inactive
20,CC[C@@H](CO)NC(=O)[C@@H]1C=C2c3cccc4[nH]cc(c34)C[C@H]2N(C)C1,inactive

row,SMILES,Potency
1,COc1ccc(C=O)cc1O,inactive
2,CC(C)[N+](C)(CCC(C(N)=O)(c1ccccc1)c1ccccc1)C(C)C,inactive
3,CN(C)C(=O)Oc1cc(OC(=O)N(C)C)cc(C(O)CNC(C)(C)C)c1 (stereo not given),inactive
4,CCNc1nc(NCC)nc(SC)n1,inactive
5,CC(C)N(Cc1ccccc1)C(=O)C(C)(C)C,inactive
6,CCC(=O)c1ccc(Cl)cc1,inactive
7,NNC(N)=O,inactive
8,CCN[C@@H](C)Cc1ccccc1,inactive
9,NCCOS(=O)(=O)O,inactive
10,CC(=NC#N)N(C)Cc1ccc(Cl)nc1,inactive
11,CC(C)NCC(O)c1ccc([N+](=O)[O-])cc1 (stereo not given),inactive
12,CC(Cc1ccccc1)NCCCCl (stereo not given),inactive
13,BrCCc1ccccc1,inactive
14,OP(O)c1ccccc1,inactive
15,NC1(c2ccccc2)CCCCC1,inactive
16,CCC(CC)(CNC(=O)CCCO)c1cccc(OC)c1,inactive
17,CC1NCCOC1c1ccccc1 (stereo not given),inactive
18,Cc1cc(OC(=O)N(C)C)nn1C(=O)N(C)C,inactive
19,CC(C)(C)C(=O)C(Cl)Cl,inactive
20,CCNc1nc(Cl)nc(NC(C)(C)C)n1,27.3 µM (active)
